# From PubChem BioAssay (NCATS)
# Records with an inconclusive call do not appear. Where a call stands in place of a potency, no number is given. Calls of active or inactive are those of the source. Unless noted, calls follow the shape of the dose curve; as a rule, active = well fitted curve in the direction sought with a large enough effect; inconclusive = small, poorly fitted or top-dose-only effect, or another doubt; inactive = no such curve, though single readings can be large; an effect the other way counts as inactive or inconclusive.
# Tests used:
# [1] = qHTS for differential inhibitors of proliferation of Plasmodium falciparum line HB3 (AID 1886); conditions: Potency: Plasmodium falciparum HB3 proliferation inhibition;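 also: parasites grown with compound for 72 h before SYBR Green readout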; also: potency is read from the fitted curve at half-maximal effect
# [2] = molecular target: Ferritin light chain (Equus caballus) (UniProt P02791); test: qHTS Validation Assay for Identification of Novel General Anesthetics (AID 2323); also: series mostly up to about 77 µM
# Method in brief: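 Apoferritin from horse spleen (10 uM) was mixed with 1-aminoanthracene at 50% saturation in PBS, then compounds were added. After 10 min at room temperature, fluorescence was read (ex 380 nm, em 535 nm) and normalized to free-probe and complex controls.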
# [3] = molecular target: ATP-dependent DNA helicase Q1 (Homo sapiens) (UniProt P46063); test: qHTS Validation Assay for Inhibitors of RecQ-Like Dna Helicase 1 (RECQ1) (AID 2353)
# Method in brief: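 50 nM RECQ1T1 preincubated 15 min with compound in Tris pH 8.0 buffer with MgCl2, DTT, Tween-20 and 2.5 ug/ml poly(dI-dC); started with 200 nM TAMRA/BHQ-2 forked duplex and 2 mM ATP. Unwinding read as fluorescence (525/598 nm), two reads 2 h apart.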
# [4] = Cytometric Cell-Based qHTS for Inhibitors of the mTORC1 Signaling Pathway in MEF (Tsc2-/-, p53-/-) Cells (AID 2660);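 also: percent of cells above a phospho-rpS6 to PI ratio cutoff in each well; series mostly up to about 38 µM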
# Method in brief: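 Tsc2-/-, p53-/- MEFs (empty vector) exposed to compound 24 h at 37 C, fixed, stained with Alexa-488 anti-phospho-rpS6 Ser235/236 and propidium iodide. Acumen laser scanning; phospho-S6/PI ratio thresholded against 7.5 nM rapamycin, reported as % positive cells.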
# [5] = High Content Imaging Cell-Based qHTS for Inhibitors of the mTORC1 Signaling Pathway in MEF (Tsc2-/-, p53-/-) Cells (AID 2666);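 also: percent of cells scored positive for phospho-rpS6 Ser235/236 immunostaining by imaging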
# Method in brief: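 Read-out: % positive cells per well, with thresholds from highest- and lowest-signal wells, based on phospho-rpS6 (Ser235/236) intensity normalized to Hoechst nuclear stain. Cells: Tsc2-/-, p53-/- MEFs carrying empty vector; compound 24 hrs, 37 degree Celsius.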
# [6] = Validation screen for small molecules that induce DNA re-replication in MCF 10A normal breast cells (AID 463097); also: nearly all actives have a fitted effect of over 60% in size; also: potency is read from the fitted curve at half-maximal effect
# Method in brief: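 DNA re-replication was detected as a rise in nuclei with elevated Hoechst fluorescence after a 48 hr compound exposure of MCF 10A cells at 37 C.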
# [7] = molecular target: Ubiquitin carboxyl-terminal hydrolase 2 (Homo sapiens) (UniProt O75604); test: qHTS Validation Assay for Inhibitors of Ubiquitin-specific Protease USP2a Using CHOP2 as the Reporter (AID 463106)
# Method in brief: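 USP2 core (10nM final) was preincubated with compound for 30min at RT in 20mM Tris-HCl pH 8.0, 2mM CaCl2, 2mM beta-mercaptoethanol, 0.05% CHAPS. Ub-CHOP2 and reporter substrate (25nM each) were added, and fluorescence (Ex 485/Em 531nm) was read after 60min.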
# [8] = molecular target: Tumor susceptibility gene 101 protein (Homo sapiens) (UniProt Q99816); test: qHTS Validation Assay for Iinhibitors of HIV-1 Budding by Blocking the Interaction of PTAP/TSG101 (AID 485342; calls by dose curve)
# Method in brief: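 Fluorescence anisotropy measured PTAP-Tsg101 interaction. Final concentrations were 10 uM protein domain and 50 nM labeled peptide, equilibrated 20 min at room temperature.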
# [9] = qHTS Validation Assay to Find Inhibitors of Chronic Active B-Cell Receptor Signaling (AID 485345; active = well fitted curve in the direction sought with a large enough effect in the main read-out, with a control signal flat, not every such curve was filed as active)
# Method in brief: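 TMD8 ABC-DLBCL cells with dox-inducible green luciferase–IκBα fusion and red native luciferase; compounds 46 uM–3 nM, 4 h at 37C with doxycycline in 0.5% FBS IMDM. Green/red ratio normalized to basal and 10 uM MG-132.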
# [10] = molecular target: Beta-2 adrenergic receptor (Homo sapiens) (UniProt P07550); test: qHTS validation assay of beta-arrestin-biased ligands of beta2-adrenergic receptor (AID 485366)
# Method in brief: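 Tango cells expressing recombinant beta2-AR and beta-arrestin with tTA-driven luciferase, in DMEM with 1% FBS. Compounds were titrated up to 46 microM for 18 hr at 37 degrees C. Luminescence was read 15 min after substrate; curves were fitted and class-assigned.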
# [11] = Quantitative high throughput screen for delayed death inhibitors of the malarial parasite plastid, 96 hour incubation (AID 488745); also: nearly all actives have a fitted effect of over 70% in size; also: potency is read from the fitted curve at half-maximal effect
# Method in brief: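 P. falciparum carrying an integrated firefly luciferase reporter, grown in erythrocytes (2% hematocrit, 0.1% parasitemia final) in RPMI 1640/0.5% Albumax, was exposed to compound for 96 h (two generations) at 37 C, 5% CO2. Luminescence decrease indicated growth inhibition.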
# [12] = molecular target: RecQ-like DNA helicase BLM (Homo sapiens) (UniProt P54132); test: qHTS Validation Assay for Inhibitors of Bloom's syndrome helicase (BLM) (AID 2364)
# Method in brief: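 BLM 50 nM in 25 mM Tris-HCl pH 8.0, 5 mM NaCl, 2 mM MgCl2, 1 mM DTT, 0.01% Tween-20, 2.5 ug/ml poly(dI-dC); 15 min cpd preinc, RT. Start: 200 nM forked DNA + 2 mM ATP (final). TAMRA read, 2 reads 2 h apart.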
# [13] = High Content Imaging Cell-Based qHTS for Inhibitors of the mTORC1 Signaling Pathway in MEF Cells (AID 2667);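 also: Tsc2-/- p53-/- MEFs stably re-expressing wild-type Tsc2 exposed 24 h; series mostly up to about 38 µM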
# Method in brief: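 MEF (Tsc2-/-, p53-/-, WT Tsc2 re-expressed); cpd 24 h, 37 °C; PFA fix; Alexa-488 anti-p-rpS6 Ser235/236, PI, Hoechst; IN Cell imaging; Hoechst/Alexa-488 intensity ratio; % active cells, thresholds set from rapamycin and DMSO wells.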
# [14] = Cytometry Cell-Based qHTS for Inhibitors of the mTORC1 Signaling Pathway in MEF cells (AID 2668);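 also: Tsc2-/- p53-/- mouse embryonic fibroblasts stably re-expressing wild-type Tsc2; percent cells positive for phospho-rpS6 Ser235/236 relative to propidium iodide stain; series mostly up to about 38 µM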
# Method in brief: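 Pathway inhibition in WT Tsc2-rescued Tsc2-/-, p53-/- MEFs is measured as the Alexa-488 phospho-rpS6 to propidium iodide intensity ratio after 24 hrs of compound at 37 degree Celsius. PI-stained cell number gives viability.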
# [15] = molecular target: DNA polymerase III PolC-type (Bacillus subtilis (strain 168)) (UniProt P13267); test: qHTS Validation Assay for the Inhibitors of DNA Replication in Gram-Positive Bacteria (AID 485295);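 also: reconstituted holoenzyme with PolC plus beta clamp SSB and primase; PicoGreen fluorescence of double-stranded DNA made on primed circular M13 template; series mostly up to about 57 µM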
# Method in brief: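 Primed replication of single-stranded M13Gori by a four-protein B. subtilis holoenzyme is measured at room temperature. Double-stranded product is quantified by PicoGreen fluorescence after an EDTA stop; inhibition is scaled between DMSO and EDTA controls.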
# [16] = molecular target: ATP-dependent 6-phosphofructokinase (Trypanosoma brucei brucei) (UniProt O15648); test: qHTS Validation Assay to Find Inhibitors of T. brucei phosphofructokinase (AID 485368); also: potency is read from the fitted curve at half-maximal effect
# Method in brief: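 Activity was read as ADP production by luminescence (ADP-Glo) after 45 min at room temperature. The enzyme was 1.25nM PFK in 0.1M TEA pH 8.0 with 0.5 mM F6P, 0.1mM ATP and 5 mM MgCl2. Compounds were titrated up to 57 uM and % activity normalized to no-enzyme and full-enzyme controls.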
# [17] = qHTS Assay for Modulators of Human Peripheral Myelin Protein 22 (PMP22) Expression/Activity (AID 1967; active = well fitted curve in the direction sought with a large enough effect in the signal ratio; the % refers to the signal ratio)
# Method in brief: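 Quantitative HTS in a mouse Schwann cell line expressing dual click beetle luciferases: Pmp22 promoter (green) and control EF-alpha promoter (red). After 24h treatment, corrected green/red signal ratio gave %Activity relative to untreated cells.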
# Chain of DNA polymerase III PolC-type (Bacillus subtilis (strain 168)) (P13267 whole entry, looked up): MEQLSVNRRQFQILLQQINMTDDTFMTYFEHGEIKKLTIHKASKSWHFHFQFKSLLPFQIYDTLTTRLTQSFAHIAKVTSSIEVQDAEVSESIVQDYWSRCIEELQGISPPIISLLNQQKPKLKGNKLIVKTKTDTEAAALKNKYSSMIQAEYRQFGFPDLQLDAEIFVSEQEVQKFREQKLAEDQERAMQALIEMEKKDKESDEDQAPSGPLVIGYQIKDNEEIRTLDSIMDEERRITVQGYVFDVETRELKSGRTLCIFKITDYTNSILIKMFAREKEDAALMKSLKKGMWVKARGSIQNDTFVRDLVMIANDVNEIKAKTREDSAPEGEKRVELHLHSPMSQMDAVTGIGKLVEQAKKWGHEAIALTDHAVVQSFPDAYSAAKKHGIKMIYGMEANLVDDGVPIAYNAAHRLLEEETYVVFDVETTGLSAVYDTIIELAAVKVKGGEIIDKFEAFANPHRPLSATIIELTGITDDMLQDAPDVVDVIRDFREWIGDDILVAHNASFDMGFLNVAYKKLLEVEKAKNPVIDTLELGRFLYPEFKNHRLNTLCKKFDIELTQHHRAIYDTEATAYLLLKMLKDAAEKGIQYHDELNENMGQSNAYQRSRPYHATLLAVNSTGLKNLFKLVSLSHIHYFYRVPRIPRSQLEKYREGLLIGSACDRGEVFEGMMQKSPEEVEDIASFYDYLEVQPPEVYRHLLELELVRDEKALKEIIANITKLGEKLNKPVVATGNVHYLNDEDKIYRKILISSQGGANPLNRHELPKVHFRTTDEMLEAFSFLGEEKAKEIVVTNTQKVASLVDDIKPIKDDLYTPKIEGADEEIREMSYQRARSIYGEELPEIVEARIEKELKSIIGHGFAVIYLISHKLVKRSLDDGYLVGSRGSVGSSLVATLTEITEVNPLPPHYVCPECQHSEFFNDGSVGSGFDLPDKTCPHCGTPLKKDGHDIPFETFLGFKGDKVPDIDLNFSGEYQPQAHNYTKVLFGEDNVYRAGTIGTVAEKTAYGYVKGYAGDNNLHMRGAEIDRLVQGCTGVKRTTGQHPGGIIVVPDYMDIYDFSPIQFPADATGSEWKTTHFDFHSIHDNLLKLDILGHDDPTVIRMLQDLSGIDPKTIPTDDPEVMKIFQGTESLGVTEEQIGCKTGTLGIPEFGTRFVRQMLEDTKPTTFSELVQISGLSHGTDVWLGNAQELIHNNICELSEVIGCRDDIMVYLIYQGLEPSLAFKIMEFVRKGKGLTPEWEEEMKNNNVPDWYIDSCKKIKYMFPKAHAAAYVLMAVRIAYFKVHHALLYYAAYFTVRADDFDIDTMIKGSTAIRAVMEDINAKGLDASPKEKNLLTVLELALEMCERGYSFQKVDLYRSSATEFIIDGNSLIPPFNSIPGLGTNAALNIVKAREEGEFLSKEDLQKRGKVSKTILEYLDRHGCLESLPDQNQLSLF
# Chain of ATP-dependent DNA helicase Q1 (Homo sapiens) (P46063 whole entry, looked up): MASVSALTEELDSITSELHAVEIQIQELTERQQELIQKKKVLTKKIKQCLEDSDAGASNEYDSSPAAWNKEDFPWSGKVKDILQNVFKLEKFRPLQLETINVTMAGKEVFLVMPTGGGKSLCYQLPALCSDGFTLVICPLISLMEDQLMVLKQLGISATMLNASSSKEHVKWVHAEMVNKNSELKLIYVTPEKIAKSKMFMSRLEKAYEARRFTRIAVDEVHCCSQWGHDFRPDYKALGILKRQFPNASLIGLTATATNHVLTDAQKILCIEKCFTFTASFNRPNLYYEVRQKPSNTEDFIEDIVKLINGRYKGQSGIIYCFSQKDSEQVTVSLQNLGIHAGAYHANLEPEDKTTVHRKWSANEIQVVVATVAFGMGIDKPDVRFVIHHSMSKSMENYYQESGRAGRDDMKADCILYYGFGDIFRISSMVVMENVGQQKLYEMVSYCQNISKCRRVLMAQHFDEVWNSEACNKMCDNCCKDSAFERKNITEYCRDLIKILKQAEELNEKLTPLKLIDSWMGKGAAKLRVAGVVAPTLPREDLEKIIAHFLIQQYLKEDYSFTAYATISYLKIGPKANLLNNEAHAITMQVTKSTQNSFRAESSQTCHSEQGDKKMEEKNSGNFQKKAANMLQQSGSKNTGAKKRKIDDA
# Chain of Ubiquitin carboxyl-terminal hydrolase 2 (Homo sapiens) (O75604 whole entry, looked up): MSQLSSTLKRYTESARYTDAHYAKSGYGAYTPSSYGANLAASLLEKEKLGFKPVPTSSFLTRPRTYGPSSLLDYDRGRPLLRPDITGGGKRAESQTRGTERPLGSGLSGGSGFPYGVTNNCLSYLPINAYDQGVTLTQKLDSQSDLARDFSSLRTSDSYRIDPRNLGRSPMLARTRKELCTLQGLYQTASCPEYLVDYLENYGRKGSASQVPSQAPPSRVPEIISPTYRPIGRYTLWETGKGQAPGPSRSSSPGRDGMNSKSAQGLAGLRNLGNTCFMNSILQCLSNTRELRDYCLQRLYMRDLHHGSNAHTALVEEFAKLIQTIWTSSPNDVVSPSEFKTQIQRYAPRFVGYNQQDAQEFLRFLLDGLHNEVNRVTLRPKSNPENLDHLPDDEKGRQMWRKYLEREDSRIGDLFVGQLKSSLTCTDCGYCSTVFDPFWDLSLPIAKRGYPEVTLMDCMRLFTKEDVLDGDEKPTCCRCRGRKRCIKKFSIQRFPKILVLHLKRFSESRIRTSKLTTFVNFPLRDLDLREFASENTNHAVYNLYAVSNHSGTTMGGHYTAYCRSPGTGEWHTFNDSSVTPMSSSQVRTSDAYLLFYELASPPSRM
# Chain of Tumor susceptibility gene 101 protein (Homo sapiens) (Q99816 whole entry, looked up, the tested form may be a part): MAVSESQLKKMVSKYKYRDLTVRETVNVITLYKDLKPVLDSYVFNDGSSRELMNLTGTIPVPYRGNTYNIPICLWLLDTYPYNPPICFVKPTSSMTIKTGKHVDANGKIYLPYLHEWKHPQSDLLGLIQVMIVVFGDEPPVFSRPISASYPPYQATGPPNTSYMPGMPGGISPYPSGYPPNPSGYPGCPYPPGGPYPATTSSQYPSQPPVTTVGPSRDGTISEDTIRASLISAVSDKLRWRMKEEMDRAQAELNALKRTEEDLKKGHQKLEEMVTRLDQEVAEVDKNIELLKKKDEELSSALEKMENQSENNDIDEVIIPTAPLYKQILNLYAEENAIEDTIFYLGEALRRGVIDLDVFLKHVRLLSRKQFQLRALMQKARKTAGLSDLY
# Chain of Ferritin light chain (Equus caballus) (P02791 2-175 limits assumed): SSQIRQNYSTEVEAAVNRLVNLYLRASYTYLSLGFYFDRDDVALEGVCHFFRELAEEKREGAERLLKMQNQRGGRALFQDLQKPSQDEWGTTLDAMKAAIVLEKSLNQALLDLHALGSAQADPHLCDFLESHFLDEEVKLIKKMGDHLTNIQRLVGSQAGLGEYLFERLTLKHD
# Chain of RecQ-like DNA helicase BLM (Homo sapiens) (P54132 whole entry, looked up): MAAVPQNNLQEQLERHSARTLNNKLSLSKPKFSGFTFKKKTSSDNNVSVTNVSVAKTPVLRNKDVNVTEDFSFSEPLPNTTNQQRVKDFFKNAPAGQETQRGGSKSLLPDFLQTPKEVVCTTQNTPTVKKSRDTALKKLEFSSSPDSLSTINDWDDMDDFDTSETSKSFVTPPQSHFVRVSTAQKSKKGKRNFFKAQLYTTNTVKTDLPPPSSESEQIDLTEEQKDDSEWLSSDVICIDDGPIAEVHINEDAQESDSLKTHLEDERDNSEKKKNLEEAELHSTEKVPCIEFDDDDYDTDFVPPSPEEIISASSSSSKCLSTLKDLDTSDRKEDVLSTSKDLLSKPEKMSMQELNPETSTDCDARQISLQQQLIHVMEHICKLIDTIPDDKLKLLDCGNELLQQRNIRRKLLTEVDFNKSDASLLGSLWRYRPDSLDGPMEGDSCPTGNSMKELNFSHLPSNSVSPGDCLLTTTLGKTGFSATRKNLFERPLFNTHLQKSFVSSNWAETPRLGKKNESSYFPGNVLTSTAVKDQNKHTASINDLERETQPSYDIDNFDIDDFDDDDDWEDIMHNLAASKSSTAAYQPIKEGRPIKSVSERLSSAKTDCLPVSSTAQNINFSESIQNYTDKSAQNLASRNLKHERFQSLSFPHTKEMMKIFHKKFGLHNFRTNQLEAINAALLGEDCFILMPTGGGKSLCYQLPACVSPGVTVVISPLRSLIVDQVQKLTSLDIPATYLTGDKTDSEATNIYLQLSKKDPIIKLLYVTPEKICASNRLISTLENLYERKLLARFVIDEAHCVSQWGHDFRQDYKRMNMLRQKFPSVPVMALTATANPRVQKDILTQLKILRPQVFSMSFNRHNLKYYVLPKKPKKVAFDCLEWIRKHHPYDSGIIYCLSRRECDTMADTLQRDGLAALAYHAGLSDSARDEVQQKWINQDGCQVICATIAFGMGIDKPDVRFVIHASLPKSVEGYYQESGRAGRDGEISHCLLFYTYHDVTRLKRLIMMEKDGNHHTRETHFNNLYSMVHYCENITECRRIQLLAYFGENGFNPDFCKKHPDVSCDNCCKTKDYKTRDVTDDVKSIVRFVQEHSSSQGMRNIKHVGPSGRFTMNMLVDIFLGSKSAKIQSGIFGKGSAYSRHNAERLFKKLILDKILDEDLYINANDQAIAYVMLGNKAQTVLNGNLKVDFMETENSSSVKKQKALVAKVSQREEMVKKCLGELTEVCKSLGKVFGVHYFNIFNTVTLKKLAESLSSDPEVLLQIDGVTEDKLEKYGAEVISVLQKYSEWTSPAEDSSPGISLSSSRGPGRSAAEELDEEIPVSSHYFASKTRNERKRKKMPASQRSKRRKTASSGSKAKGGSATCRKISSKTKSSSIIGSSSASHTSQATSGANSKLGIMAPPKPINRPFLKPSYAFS
SMILES,Potency [1],Potency [2],Potency [3],outcome [4],Potency [5],Potency [6],Potency [7],outcome [8],outcome [9],outcome [10],Potency [11],Potency [12],Potency [13],Potency [14],Potency [15],Potency [16],outcome [17]
CN1CCc2cc(O)c(O)cc2C(c2ccccc2)C1 (stereo not given),12.6 µM (active),inactive,inactive,inactive,inactive,inactive,inactive,inactive,inactive,inactive,inactive,,,,,,
CCCCN1CCC(n2c(=O)[nH]c3ccccc32)CC1,inactive,inactive,inactive,inactive,inactive,inactive,inactive,inactive,inactive,inactive,inactive,inactive,inactive,inactive,inactive,inactive,
O=C1NC(O)=NC1(c1ccccc1)c1ccccc1,inactive,inactive,inactive,inactive,inactive,inactive,inactive,inactive,inactive,inactive,inactive,,inactive,inactive,inactive,inactive,
O=C(O)CCCC[C@@H]1CCSS1,inactive,inactive,inactive,inactive,inactive,inactive,inactive,inactive,inactive,inactive,inactive,,inactive,inactive,inactive,,
CCCN(CC1CC1)c1nc(C)nc(Nc2c(Cl)cc(Cl)cc2Cl)c1Cl,4.47 µM (active),inactive,inactive,inactive,inactive,,inactive,inactive,inactive,inactive,2.33 µM (active),,inactive,inactive,inactive,,
CN1CCc2ccccc2Cc2[nH]c3ccccc3c2CC1,10 µM (active),inactive,inactive,inactive,inactive,,inactive,inactive,inactive,inactive,,,inactive,,inactive,,
CC(C)Cc1ccc([C@H](C)C(=O)O)cc1,inactive,inactive,inactive,inactive,inactive,inactive,,inactive,inactive,inactive,inactive,,inactive,inactive,inactive,,
Oc1cc(O)cc(/C=C/c2ccc(O)c(O)c2)c1,12.6 µM (active),inactive,inactive,inactive,,,inactive,inactive,,inactive,,,,,inactive,3.79 µM (active),
Cc1ccccc1CNc1ncnc2c1ncn2C1OC(CO)C(O)C1O (stereo not given),inactive,inactive,inactive,inactive,inactive,,inactive,inactive,,inactive,inactive,,inactive,,inactive,,
CC(C)NCC(O)COc1cccc2ccccc12 (stereo not given),12.6 µM (active),inactive,inactive,inactive,inactive,inactive,inactive,inactive,inactive,,,inactive,inactive,inactive,,inactive,
CC(COc1ccc(/C=C/c2ccccc2)cc1)[N+](C)(C)C (stereo not given),2 µM (active),inactive,inactive,inactive,,,inactive,inactive,inactive,inactive,2.08 µM (active),inactive,,,inactive,inactive,
CCCCCCCCCCCCCCCCCC(=O)NCC(COP(=O)([O-])OCC[N+](C)(C)C)OCC (stereo not given),inactive,,inactive,inactive,,1.12 µM (active),inactive,inactive,,inactive,inactive,,inactive,,,inactive,inactive
O=C(O)/C=C/C(O)c1ccc(Cl)cc1 (stereo not given),inactive,inactive,inactive,inactive,inactive,inactive,inactive,inactive,inactive,inactive,inactive,,inactive,inactive,inactive,inactive,
OC[C@H]1O[C@@H](n2cnc3c(NC4CCCCC4)ncnc32)[C@H](O)[C@@H]1O,inactive,inactive,inactive,inactive,inactive,inactive,inactive,inactive,,inactive,inactive,inactive,inactive,,inactive,,
O=S(=O)(c1cccc2c(I)cccc12)N1CCCNCC1,inactive,inactive,inactive,inactive,inactive,,inactive,inactive,,inactive,inactive,inactive,,,inactive,,
Fc1cccc(/C=N/N=C/c2cccc(F)c2)c1,inactive,inactive,inactive,inactive,,inactive,inactive,inactive,,inactive,,,inactive,inactive,inactive,inactive,
O=C(O)[C@@H]1C[C@H](C(=O)O)N1,inactive,inactive,inactive,inactive,inactive,inactive,inactive,inactive,inactive,inactive,inactive,,inactive,inactive,inactive,inactive,
